About 83,000 compounds went through this panel and 20% of them were active in at least one assay; those are over-represented in the sample as a whole.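 Compound tested at a single concentration for 48 hours in 96-well plates; a percent growth value below 10 was scored as active.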 Activity calls are given as the source filed them.
How the values were obtained:
Experiment in all cases: NCI-60 one-dose screen, 48 h (100 = growth as untreated, 0 = no growth, -100 = all killed)
Conditions in all cases: 10 µM unless noted
NCI-H23 lung = system: NCI-H23 lung
NCI-H226 lung = system: NCI-H226 lung
HOP-62 NSCLC = system: HOP-62 NSCLC
NCI-H460 lung = system: NCI-H460 lung
HOP-92 NSCLC = system: HOP-92 NSCLC
NCI-H522 lung = system: NCI-H522 lung
A549/ATCC NSCLC = system: A549/ATCC NSCLC
786-0 renal = system: 786-0 renal
COLO 205 colon = system: COLO 205 colon
DU-145 prostate = system: DU-145 prostate
K-562 leukemia = system: K-562 leukemia
MALME-3M melanoma = system: MALME-3M melanoma
MDA-MB-231 breast = system: MDA-MB-231 breast
RXF 393 renal = system: RXF 393 renal
SF-268 CNS = system: SF-268 CNS
SF-295 CNS = system: SF-295 CNS
SF-539 CNS = system: SF-539 CNS
UACC-257 melanoma = system: UACC-257 melanoma
M14 melanoma = system: M14 melanoma

Measured: growth

CCc1cccc2c3c(sc12)C(c1ccc(Cl)cc1)C(C#N)=C(N)O3 (stereo unspecified)
active: COLO 205 colon 9.3% | K-562 leukemia 6.13% | RXF 393 renal -18.8% | SF-295 CNS 2.87% | SF-539 CNS -15.4% | M14 melanoma 5.36%
inactive: NCI-H23 lung 22.5% | NCI-H226 lung 41.2% | HOP-62 NSCLC 36.9% | NCI-H460 lung 10.2% | HOP-92 NSCLC 66.7% | NCI-H522 lung 16.8% | A549/ATCC NSCLC 34.6% | 786-0 renal 26.9% | DU-145 prostate 19.3% | MALME-3M melanoma 54.6% | MDA-MB-231 breast 31.6% | SF-268 CNS 54.1% | UACC-257 melanoma 80%

O=C(/C=C/c1sc(Cl)nc1Cl)c1ccccc1
inactive: NCI-H23 lung 95.2% | NCI-H226 lung 99.7% | HOP-62 NSCLC 101% | NCI-H460 lung 102% | HOP-92 NSCLC 94.3% | NCI-H522 lung 93% | A549/ATCC NSCLC 99.9% | 786-0 renal 97% | COLO 205 colon 87.4% | DU-145 prostate 99.1% | K-562 leukemia 10.8% | MALME-3M melanoma 95.7% | MDA-MB-231 breast 98.7% | RXF 393 renal 99.7% | SF-268 CNS 104% | SF-295 CNS 102% | SF-539 CNS 72.3% | UACC-257 melanoma 94.9% | M14 melanoma 79.8%

CC([C@H]1CCC2C3CCC4C(=O)C(NC=O)=CC[C@]4(C)C3CC[C@@]21C)N(C)C (stereo partly specified)
inactive: NCI-H23 lung 44.2% | NCI-H226 lung 88.5% | HOP-62 NSCLC 74.2% | HOP-92 NSCLC 41.7% | NCI-H522 lung 96.1% | A549/ATCC NSCLC 45% | 786-0 renal 46.1% | DU-145 prostate 59.5% | K-562 leukemia 15% | MDA-MB-231 breast 11.2% | SF-295 CNS 36.6%
active: NCI-H460 lung -4.84% | COLO 205 colon -80.1% | MALME-3M melanoma -2.06% | RXF 393 renal -53.3% | SF-268 CNS -3.89% | SF-539 CNS -45.6% | UACC-257 melanoma -20.9% | M14 melanoma -33%

CN1CCN(c2ccc(-c3ccc4ncc(C#N)c(Nc5ccc(F)c(Cl)c5)c4c3)cc2)CC1
active: K-562 leukemia 0.404% | MALME-3M melanoma -63.5% | UACC-257 melanoma -0.414% | M14 melanoma -33.5%
inactive: NCI-H23 lung 77.4% | NCI-H226 lung 86.8% | HOP-62 NSCLC 65.9% | NCI-H460 lung 27% | HOP-92 NSCLC 63.5% | NCI-H522 lung 33.3% | A549/ATCC NSCLC 45.6% | 786-0 renal 45.4% | COLO 205 colon 47.5% | DU-145 prostate 29.1% | MDA-MB-231 breast 76.8% | RXF 393 renal 27.3% | SF-268 CNS 50.8% | SF-295 CNS 69.6% | SF-539 CNS 54.3%

N#CC1=C(N)Oc2c(sc3c(Br)cccc23)C1c1ccc([N+](=O)[O-])cc1 (stereo unspecified)
inactive: NCI-H23 lung 11.7% | NCI-H226 lung 58.9% | HOP-62 NSCLC 26.6% | A549/ATCC NSCLC 24.7% | 786-0 renal 10.2% | MALME-3M melanoma 93.2% | RXF 393 renal 17.6% | SF-268 CNS 13.5% | UACC-257 melanoma 87.1%
active: NCI-H460 lung -7.51% | HOP-92 NSCLC -7.19% | NCI-H522 lung -6.47% | COLO 205 colon -49.7% | DU-145 prostate 8.77% | K-562 leukemia 7.66% | SF-295 CNS -5.7% | SF-539 CNS -18% | M14 melanoma 3.87%

COc1ccc(C2NC(=O)C(C#N)c3c2sc2c(F)cccc32)c(OC)c1 (stereo unspecified)
inactive: NCI-H23 lung 64.8% | NCI-H226 lung 62.2% | HOP-62 NSCLC 57.4% | NCI-H460 lung 31.8% | HOP-92 NSCLC 42.2% | A549/ATCC NSCLC 58.5% | 786-0 renal 68.5% | COLO 205 colon 88.3% | DU-145 prostate 90.5% | K-562 leukemia 23.9% | MALME-3M melanoma 39.8% | MDA-MB-231 breast 72.7% | SF-268 CNS 52.1% | SF-295 CNS 27.7% | UACC-257 melanoma 68.3% | M14 melanoma 37.8%
active: NCI-H522 lung 7.97% | RXF 393 renal 9.65% | SF-539 CNS 8.87%

CN(C)CC#Cc1ccc2ncc(C#N)c(Nc3ccc(F)c(Cl)c3)c2c1
inactive: NCI-H23 lung 58.2% | NCI-H226 lung 60.8% | HOP-62 NSCLC 67.8% | NCI-H460 lung 50.8% | HOP-92 NSCLC 56.1% | NCI-H522 lung 45.3% | A549/ATCC NSCLC 51% | 786-0 renal 49.4% | COLO 205 colon 71.3% | DU-145 prostate 22.4% | K-562 leukemia 51.4% | MALME-3M melanoma 45.1% | MDA-MB-231 breast 56.1% | RXF 393 renal 32.4% | SF-268 CNS 59.2% | SF-295 CNS 65.4% | SF-539 CNS 62.4% | UACC-257 melanoma 76% | M14 melanoma 40.5%

CCOC(=O)c1c(C)nc2c(c1N)CC(=O)N2Cc1ccc(F)cc1
inactive: NCI-H23 lung 99.8% | NCI-H226 lung 90.8% | HOP-62 NSCLC 82.1% | NCI-H460 lung 99.7% | HOP-92 NSCLC 71.5% | NCI-H522 lung 63.7% | A549/ATCC NSCLC 90.8% | 786-0 renal 98.3% | COLO 205 colon 103% | DU-145 prostate 100% | K-562 leukemia 93.3% | MALME-3M melanoma 116% | MDA-MB-231 breast 97.9% | RXF 393 renal 101% | SF-268 CNS 96.4% | SF-295 CNS 95.3% | SF-539 CNS 92.9% | UACC-257 melanoma 96% | M14 melanoma 94.8%

Reference: PubChem BioAssay (NCI)
